Laboratory results: PubChem BioAssay (NCI)
Compounds without any hit were thinned out: in the full panel of roughly 79,000, 15% have a hit. Values without a mark were called inactive. Activity calls are given as the source filed them. Cut-off read from the data, not from the text of the source: active = growth inhibition above about 70%; inactive = the rest.

Tests used:
[1] = NCI Yeast Anticancer Drug Screen. Data for the rad50 strain (AID 155);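 note: 0% = growth of vehicle-only cultures of the same strain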; details: S. cerevisiae rad50 strain growth inhibition; at 50.0 µM; active compounds read high
In short: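 A DNA repair-deficient yeast mutant serves as the test organism; compound-induced growth inhibition is calculated against vehicle-treated cells.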

[2] = NCI Yeast Anticancer Drug Screen. Data for the mec2-1 strain (AID 157); details: S. cerevisiae mec2-1 strain, at 50.0 µM, active compounds read high
In short: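 Compounds were applied to mec2-1 yeast cells. Their growth was then compared with that of vehicle-treated cultures to give growth inhibition.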

[3] = NCI Yeast Anticancer Drug Screen. Data for the sgs1 mgt1 strain (AID 161);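 note: 0% = growth of cultures given vehicle only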; details: S. cerevisiae sgs1 mgt1 strain, at 50.0 µM, active compounds read high
In short: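 Growth of a repair-deficient yeast mutant was monitored after compound treatment and expressed as inhibition relative to vehicle-treated cultures.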

[4] = NCI Yeast Anticancer Drug Screen. Data for the cln2 rad14 strain (AID 165);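 note: 0% = growth equal to vehicle treated cultures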; details: S. cerevisiae cln2 rad14 strain, at 50.0 µM, active compounds read high
In short: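 Strain: cln2 rad14 yeast, altered in cell cycle control and DNA damage repair. Read-out: growth inhibition vs vehicle.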

[5] = NCI Yeast Anticancer Drug Screen. Data for the bub3 strain (AID 167); details: S. cerevisiae bub3 mutant strain, at 50.0 µM, active compounds read high
In short: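 Inhibition values come from growth of compound-treated mutant yeast normalised to vehicle-treated controls.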

[6] = NCI Yeast Anticancer Drug Screen. Data for the mlh1 rad18 strain (AID 175); details: S. cerevisiae mlh1 rad18 strain growth inhibition; at 50.0 µM; active compounds read high
In short: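 A repair-deficient yeast strain is exposed to test compound, and growth is scored relative to vehicle-treated controls.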

| Structure (SMILES) | growth inhibition [1] | growth inhibition [2] | growth inhibition [3] | growth inhibition [4] [%] | growth inhibition [5] | growth inhibition [6] |
| --- | --- | --- | --- | --- | --- | --- |
| O=C(Cl)C=Cc1ccc([N+](=O)[O-])cc1 (mixture of isomers) | 4.7% | 6.7% | -0.25% | -6.65 | 2.15% | 1.95% |
| CCOCC1OCCCO1 | -13.5% | 12.4% | 1.6% | -9.85 | -10% | 7.15% |
| COC1/C=C\OC2(C)Oc3c(C)c(O)c4c(c3C2=O)C(=O)C(Br)=C(NC(=O)/C(C)=C\C=C/C(C)C(O)C(C)C(O)C(C)C(OC(C)=O)C1C)C4=O (stereo unspecified) | 16.1% | 13.8% | 22.4% | 22.2 | 14.8% | 20.5% |
| FC(F)(F)c1nc2ccccc2[nH]1 | 16.9% | -1.4% | 9.55% | 14.8 | -1.65% | 13.3% |
| CC1CCCC(=O)CCC1 | 2.9% | -4.6% | -9.05% | 7.15 | 10.8% | 2.55% |
| CCCCCC(=O)OCC[N+](C)(C)C | -29.8% | -29.9% | -6.95% | 4.85 | -25.2% | -13.2% |
| O=C(c1ccc(Cl)cc1Cl)C(CS(=O)(=O)O)CS(=O)(=O)O | -20.9% | -27.2% | -5.8% | -49.4 | -5.6% | -1.1% |
| S=C=NCCCCCCCCCCCCN=C=S | 94.4% (active) | 89.5% (active) | 94.2% (active) | 58.5 | 89.7% (active) | 94.7% (active) |
| O=C(O)C(CO)Nc1ccccc1 (stereo unspecified) | 18.9% | 10.4% | 22.1% | 12.9 | -0.65% | 21.7% |
| O=C(/C=C/c1cccs1)c1ccc(Cl)s1 | -18.3% | -33.3% | -2.55% | -7.45 | -6.5% | 0.2% |
| N/N=C(\N)SCc1ccc(N=C=S)cc1 | -4.8% | 6.85% | 17.4% | 18.9 | 16.5% | 15.5% |
| C1=CCC(C(Cc2ccccc2)N2CCCCC2)CC1 (stereo unspecified) | 15.8% | 1% | 23.9% | -27.4 | 11.2% | 24.1% |
| CCn1c(C)[n+](CC)c2ccc(C(C)=O)cc21 | -0.35% | -19.7% | -3.95% | 8.95 | 2.55% | -8.75% |
| Cc1cc2c(cc1C)[n+](=O)c(C(=O)C/C(=N/OCCCc1ccccc1)C(=O)Nc1cc(Cl)ccc1Cl)c(C)n2[O-] | -35.1% | 1.8% | -7.2% | 19.2 | 9.1% | -10.3% |
| c1ccc([P+](Cc2ccc(C[P+](c3ccccc3)(c3ccccc3)c3ccccc3)cc2)(c2ccccc2)c2ccccc2)cc1 | 48.2% | 35.6% | 29.4% | 40.5 | 47.9% | 37.5% |
| BrCC1OCC2(CO1)COC(CBr)OC2 (stereo unspecified) | -11.2% | 11.3% | -7% | -16 | -6% | -13.2% |
| Cc1ccc(S(=O)(=O)N2CCCC2C(=O)O[C@H]2CC[C@H]3CC=C[C@H]32)cc1 (stereo partly specified) | -15.6% | -44.7% | -8.2% | -8.45 | -5.25% | -21.6% |
| CN(Cc1ccc(Cl)cc1)C(=O)Nc1ccccc1Cl | 6.7% | 14.7% | 43.3% | 7.35 | 40.2% | 9.95% |
| C/C=C/Cc1ccccc1O | 7.1% | -3.4% | -5.05% | -6.4 | -9.2% | -1.1% |
| CCC(C)C(C)(O)CC (stereo unspecified) | -2.6% | -28.9% | -21.8% | 4.1 | -8.8% | -4.8% |
| CC1(C)C2CCC1(C)C1(C2)OC(CCl)CS1 (stereo unspecified) | 7.4% | -13.8% | 14.1% | 4.3 | 22.4% | 8.4% |

| Structure (SMILES) | growth inhibition [1] | growth inhibition [2] | growth inhibition [3] | growth inhibition [4] [%] | growth inhibition [5] | growth inhibition [6] |
| --- | --- | --- | --- | --- | --- | --- |
| CC(=O)O[C@]12CCCCCCC1C1(O)C(O)CCC[C@H]12 (stereo partly specified) | -23.6% | -1.95% | -53.2% | -8.95 | -22.2% | -36.6% |
| CCCCCCCCCCCCCCCCC(C)=O | 2.2% | 20.6% | 5% | -16.6 | 21.9% | -11.7% |
| CCc1ccccc1NC(=O)CCl | 9.15% | 0.3% | -0.35% | 17.6 | -3.1% | 2.75% |
| COC(=O)C(NC(=O)c1ccccc1)C(c1c(O)cc(O)cc1O)P(=O)(OC)OC (stereo unspecified) | -4.75% | 10.3% | 12.4% | 3.35 | 1% | 18% |
| COC/C(=N/Nc1ccc([N+](=O)[O-])cc1[N+](=O)[O-])C(C)(C)C | -2.8% | 16.4% | 8.6% | -26.3 | -20.9% | -16.8% |
| CCCCCCCc1ccccc1 | -13.1% | -14.7% | -19.6% | 3.95 | 20.2% | -6.5% |
| CC1SC2(C(=O)Nc3ccccc32)N(c2ccc(O)cc2)C1=O (stereo unspecified) | 6.25% | -2.75% | 9.45% | 2 | 7.9% | 14.8% |
| Cc1ccccc1C(=O)c1ccc2ccccc2c1 | 11.4% | 26.2% | 28.2% | 9.35 | 9.3% | 25.4% |
| CCCC(=O)c1ccc(=O)n(C)c1 | 18.2% | 9.8% | -4.4% | -2.1 | 14.4% | 17.9% |
| Cc1cccc(S(=O)(=O)c2ccccc2)c1 | 22.9% | 34.1% | -15.7% | 13.1 | 4.35% | 18.6% |
| CCCCCN(CCCCC)c1ccc(/C=C/c2ccnc3ccccc23)cc1 | 1.6% | 7.05% | 22.9% | -15.7 | -10.2% | 14.6% |
| CCCCC1OCCOC1C1COCCO1 (stereo unspecified) | -7.25% | -21.9% | -10.8% | -6 | 2.55% | 6.7% |
| COC(=O)C(CC(=O)C=[N+]=[N-])NC(=O)C(Cl)Cl (stereo unspecified) | -2.4% | -8.9% | -4.7% | -15.9 | 9.3% | -8.95% |
| CC1=C(C(=O)N(C)c2ccc(Cl)c(C(=O)OC(C)C)c2)SCCO1 | -19.6% | -50.8% | -12.1% | -6 | -11.8% | -28.1% |
| CC(=O)Nc1nc(Cl)c2ncn(C3OC(COC(=O)c4ccccc4)CC3OC(=O)c3ccccc3)c2n1 (stereo unspecified) | 10.2% | 3.1% | -8.8% | 2.6 | 10.6% | 4.5% |
| CC1(C)O[C@@H]2[C@@H](COC(=O)c3ccccc3)C[C@@H](C#N)[C@@H]2O1 | 4.05% | -0.85% | -25.6% | 24.9 | 38.9% | -11.2% |
| Cc1ccc(S(=O)(=O)SCC(=O)c2ccc(Br)cc2)cc1 | 27.4% | -15.4% | 29.1% | 16.6 | 4.35% | 9.85% |
| CCCCCCCCCCCCCCCCCCCCCCCCCCCCCCCCCCCCSC(=N)N | 8.25% | 0.45% | 3.8% | -7.05 | -0.25% | 12.8% |
| Cc1c(N=Nc2cccc(F)c2)c(-c2ccccc2)nn1C(=S)S | 20.2% | 5.25% | 11.7% | 15.9 | 26.8% | 16.7% |
| CNC(=O)c1cccc([N+](=O)[O-])c1 | 32.1% | 19.8% | 21.7% | -31.2 | 7.25% | 30.2% |
